Test results as given in PubChem BioAssay (NCI).
Compounds without any hit were thinned out: in the full panel of roughly 83,000, 20% have a hit.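 Cells were grown in 96-well plates and exposed to the test compound at a single concentration for 48 hours; results are reported as percent growth, with values below 10 considered active.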 The source made the active and inactive calls.

Legend:
Assay in all cases: NCI-60 one-dose screen, 48 h (100 = growth as untreated, 0 = no growth, -100 = all killed)
Settings in all cases: 10 µM unless noted
SR leukemia = tested on: SR leukemia
RPMI-8226 leukemia = tested on: RPMI-8226 leukemia
OVCAR-5 ovarian = tested on: OVCAR-5 ovarian
SK-OV-3 ovarian = tested on: SK-OV-3 ovarian
IGROV1 ovarian = tested on: IGROV1 ovarian
OVCAR-3 ovarian = tested on: OVCAR-3 ovarian
HS 578T breast = tested on: HS 578T breast
NCI/ADR-RES ovarian = tested on: NCI/ADR-RES ovarian
T-47D breast = tested on: T-47D breast
BT-549 breast = tested on: BT-549 breast
MDA-MB-435 melanoma = tested on: MDA-MB-435 melanoma
SW-620 colon = tested on: SW-620 colon
MCF7 breast = tested on: MCF7 breast
HCT-116 colon = tested on: HCT-116 colon
HCC-2998 colon = tested on: HCC-2998 colon
KM12 colon = tested on: KM12 colon
OVCAR-4 ovarian = tested on: OVCAR-4 ovarian
OVCAR-8 ovarian = tested on: OVCAR-8 ovarian

Measured: growth

CCCCCCNC(=O)Oc1ccc(/C(=C(\C)c2ccccc2)c2ccc(OCCCN(C)C)cc2)cc1
inactive: RPMI-8226 leukemia 81.6% | OVCAR-5 ovarian 85.5% | SK-OV-3 ovarian 95.6% | IGROV1 ovarian 80.4% | OVCAR-3 ovarian 89.7% | HS 578T breast 74% | NCI/ADR-RES ovarian 81% | T-47D breast 46.2% | BT-549 breast 85.4% | MDA-MB-435 melanoma 48.3% | SW-620 colon 92.4% | MCF7 breast 21.3% | HCT-116 colon 47.1% | HCC-2998 colon 86.7% | KM12 colon 74.3%
active: SR leukemia 2.09%

CCN(CC)CCn1c(=O)c2cc(OC)c(OC)cc2c2ccc3cc4c(cc3c21)OCO4
active: SR leukemia -14.9% | RPMI-8226 leukemia 3.16% | HCT-116 colon 8.5%
inactive: SK-OV-3 ovarian 32.8% | IGROV1 ovarian 29% | OVCAR-3 ovarian 62.4% | HS 578T breast 64.3% | NCI/ADR-RES ovarian 29.9% | T-47D breast 39.1% | BT-549 breast 26.2% | MDA-MB-435 melanoma 50.4% | SW-620 colon 26% | MCF7 breast 16.1% | HCC-2998 colon 74.9% | KM12 colon 41.9%

COc1ccc(C(=O)c2cc(C)c(OC)c(C)c2)c(OC)c1N(C(=O)CCl)C(=O)CCl
active: SK-OV-3 ovarian 2.36% | OVCAR-3 ovarian -6.63% | NCI/ADR-RES ovarian -37.1% | BT-549 breast 3.05% | MDA-MB-435 melanoma -46.8% | HCT-116 colon -0.69% | KM12 colon 6.61%
inactive: SR leukemia 21% | RPMI-8226 leukemia 17.7% | OVCAR-5 ovarian 29.2% | OVCAR-4 ovarian 44.9% | IGROV1 ovarian 13.8% | HS 578T breast 23% | T-47D breast 51.2% | SW-620 colon 20.3% | MCF7 breast 14% | HCC-2998 colon 13.5%

CN(C)c1ccc(C2C(C#N)=C(/N=C/c3ccccc3)Oc3c2ccc2ccccc32)cc1 (stereo not given)
active: MDA-MB-435 melanoma 4.53%
inactive: SR leukemia 17.7% | RPMI-8226 leukemia 70.6% | OVCAR-5 ovarian 99.5% | OVCAR-4 ovarian 97.4% | SK-OV-3 ovarian 66.8% | IGROV1 ovarian 49.8% | OVCAR-3 ovarian 43.7% | HS 578T breast 66.7% | NCI/ADR-RES ovarian 54.4% | T-47D breast 83.1% | BT-549 breast 69.6% | SW-620 colon 41% | MCF7 breast 54.3% | HCC-2998 colon 104% | KM12 colon 58.8%

CCOC(=O)CCN(CC(C)C)C(=S)Nc1ccccc1
inactive: SR leukemia 97.1% | RPMI-8226 leukemia 115% | OVCAR-5 ovarian 100% | OVCAR-4 ovarian 112% | SK-OV-3 ovarian 130% | IGROV1 ovarian 102% | OVCAR-3 ovarian 124% | HS 578T breast 117% | NCI/ADR-RES ovarian 105% | T-47D breast 105% | BT-549 breast 106% | MDA-MB-435 melanoma 102% | SW-620 colon 107% | MCF7 breast 98.8% | HCT-116 colon 95.9% | HCC-2998 colon 108% | KM12 colon 104%

CCN(Cc1ccccc1)c1ccc(C=O)cc1
inactive: SR leukemia 90.3% | RPMI-8226 leukemia 90.4% | OVCAR-5 ovarian 93.1% | OVCAR-4 ovarian 85.8% | SK-OV-3 ovarian 103% | IGROV1 ovarian 96.1% | OVCAR-3 ovarian 97.9% | HS 578T breast 120% | NCI/ADR-RES ovarian 101% | T-47D breast 78.6% | BT-549 breast 95.1% | MDA-MB-435 melanoma 107% | SW-620 colon 97.9% | MCF7 breast 96% | HCT-116 colon 91.3% | HCC-2998 colon 93.7% | KM12 colon 106%

CC(C)=CCC[C@](C)(O)[C@H]1CC[C@]2(C)[C@@H]1CC[C@@H]1[C@@]3(C)C/C(=C/c4ccccc4)C(=O)C(C)(C)[C@@H]3CC[C@]12C
inactive: RPMI-8226 leukemia 79.3% | OVCAR-8 ovarian 93.4% | OVCAR-5 ovarian 102% | OVCAR-4 ovarian 89.2% | SK-OV-3 ovarian 97.8% | IGROV1 ovarian 101% | OVCAR-3 ovarian 103% | HS 578T breast 91.3% | NCI/ADR-RES ovarian 100% | T-47D breast 87.4% | BT-549 breast 100% | MDA-MB-435 melanoma 90.3% | SW-620 colon 80.4% | MCF7 breast 94.6% | HCT-116 colon 85.1% | HCC-2998 colon 98.8% | KM12 colon 90%

N=C1C(c2nc3ccccc3s2)=C(O)CN1c1cc(Cl)cc(Cl)c1
inactive: OVCAR-8 ovarian 67.2% | OVCAR-5 ovarian 87% | OVCAR-4 ovarian 131% | SK-OV-3 ovarian 99.4% | IGROV1 ovarian 52.5% | OVCAR-3 ovarian 87.2% | HS 578T breast 52.7% | NCI/ADR-RES ovarian 78.9% | T-47D breast 97% | BT-549 breast 71.3% | MDA-MB-435 melanoma 41.6% | SW-620 colon 54.8% | MCF7 breast 148% | HCT-116 colon 46.5% | HCC-2998 colon 85.8% | KM12 colon 64.7%
active: SR leukemia 7.21%

O=C1CC(=O)OC(c2ccc([N+](=O)[O-])cc2)O1
active: OVCAR-5 ovarian -3.68% | IGROV1 ovarian -59.6% | OVCAR-3 ovarian -60.6% | NCI/ADR-RES ovarian -44.3% | MDA-MB-435 melanoma -27.9% | SW-620 colon -42.8% | MCF7 breast 7.35% | HCT-116 colon -68.8% | HCC-2998 colon 7.55% | KM12 colon -75.3%
inactive: RPMI-8226 leukemia 14.1% | OVCAR-8 ovarian 11.6% | OVCAR-4 ovarian 24.6% | SK-OV-3 ovarian 89.6% | HS 578T breast 13.1% | T-47D breast 17.9% | BT-549 breast 51.4%

COc1ccc(-c2cnc3c(-c4cccc5cnccc45)cnn3c2)cc1
inactive: RPMI-8226 leukemia 40.8% | OVCAR-8 ovarian 41.8% | OVCAR-5 ovarian 96.1% | OVCAR-4 ovarian 36.4% | SK-OV-3 ovarian 68.6% | IGROV1 ovarian 83.5% | OVCAR-3 ovarian 73.4% | HS 578T breast 74% | NCI/ADR-RES ovarian 56.3% | T-47D breast 22.8% | BT-549 breast 50.1% | MDA-MB-435 melanoma 62.9% | SW-620 colon 60.7% | MCF7 breast 78.7% | HCC-2998 colon 99.1% | KM12 colon 63.1%
active: HCT-116 colon -15%

Cc1c2cc[nH]c(=O)c2c(C)c2c1[nH]c1cc(OCCN3CCN(C)CC3)ccc12
inactive: OVCAR-5 ovarian 16.1% | IGROV1 ovarian 20.2% | OVCAR-3 ovarian 17.1% | HS 578T breast 15.1% | NCI/ADR-RES ovarian 23.2% | T-47D breast 22.7% | BT-549 breast 33.3% | HCC-2998 colon 35%
active: RPMI-8226 leukemia -8.18% | OVCAR-8 ovarian 5.54% | OVCAR-4 ovarian -1.71% | SK-OV-3 ovarian -1.65% | MDA-MB-435 melanoma 4.54% | SW-620 colon 9.61% | MCF7 breast -11.6% | HCT-116 colon 7.2% | KM12 colon 8.55%

CCNc1nc2cc(Nc3ccnc4cc(Cl)ccc34)ccc2o1
inactive: RPMI-8226 leukemia 80.9% | OVCAR-8 ovarian 85.3% | OVCAR-5 ovarian 71.8% | OVCAR-4 ovarian 75.5% | SK-OV-3 ovarian 84.8% | IGROV1 ovarian 70.1% | OVCAR-3 ovarian 80.9% | HS 578T breast 84.5% | NCI/ADR-RES ovarian 52.3% | T-47D breast 66.4% | BT-549 breast 81.4% | SW-620 colon 54.9% | MCF7 breast 40.8% | HCT-116 colon 42.3% | HCC-2998 colon 68.7% | KM12 colon 38%
active: MDA-MB-435 melanoma 9.8%

COc1cc(C(=O)Nc2cc3c(cc2Oc2cc(C)cc(C)c2)C(=O)N(C)[C@@H](CC(=O)N(C)O)C(=O)N3)c(Br)c(OC)c1OC
active: RPMI-8226 leukemia -26.2% | OVCAR-8 ovarian 0.573% | OVCAR-5 ovarian -18.6% | OVCAR-4 ovarian -33.3% | SK-OV-3 ovarian -0.559% | IGROV1 ovarian -22.5% | OVCAR-3 ovarian -35.5% | HS 578T breast -18.1% | T-47D breast 1.62% | BT-549 breast -30.2% | MDA-MB-435 melanoma -86.2% | SW-620 colon -2.61% | MCF7 breast -14.8% | HCT-116 colon -35.5% | HCC-2998 colon -45.6% | KM12 colon -28.6%
inactive: NCI/ADR-RES ovarian 17.9%

CCCCN1C=CCN(CCCC)C1
inactive: RPMI-8226 leukemia 37.9% | OVCAR-8 ovarian 44.2% | OVCAR-5 ovarian 82.7% | OVCAR-4 ovarian 42.6% | SK-OV-3 ovarian 84.2% | IGROV1 ovarian 46.4% | OVCAR-3 ovarian 13.1% | HS 578T breast 88.9% | NCI/ADR-RES ovarian 108% | BT-549 breast 56.9% | SW-620 colon 73.4% | MCF7 breast 32.5% | HCT-116 colon 34% | HCC-2998 colon 46.2% | KM12 colon 22.9%
active: T-47D breast 6.14% | MDA-MB-435 melanoma 6.59%

CCCCC/C=C/C(C)=C/C1CC(C)C/C=C/CCC(O)C(OC(N)=O)CCC(C)CC(O)C(C)C(=O)O1 (stereo not given)
inactive: RPMI-8226 leukemia 56.3% | OVCAR-8 ovarian 98.5% | OVCAR-5 ovarian 102% | OVCAR-4 ovarian 107% | SK-OV-3 ovarian 111% | IGROV1 ovarian 87.3% | OVCAR-3 ovarian 129% | HS 578T breast 94% | NCI/ADR-RES ovarian 96% | T-47D breast 91.6% | BT-549 breast 120% | MDA-MB-435 melanoma 50.6% | SW-620 colon 103% | MCF7 breast 86.5% | HCT-116 colon 94.1% | HCC-2998 colon 52.3% | KM12 colon 102%

Cn1cc(-c2csc(-c3c[nH]c4ccccc34)n2)c2ccnc(Cl)c21
inactive: RPMI-8226 leukemia 53.8% | OVCAR-8 ovarian 78.3% | OVCAR-5 ovarian 127% | OVCAR-4 ovarian 48.5% | SK-OV-3 ovarian 93.9% | IGROV1 ovarian 91.8% | OVCAR-3 ovarian 81% | HS 578T breast 80.8% | NCI/ADR-RES ovarian 81.8% | T-47D breast 18.4% | BT-549 breast 93.8% | MDA-MB-435 melanoma 75.7% | SW-620 colon 41.7% | MCF7 breast 30.3% | HCT-116 colon 59.4% | HCC-2998 colon 92.4% | KM12 colon 58.9%

Cc1ccc(-c2nc3ccccn3c2/C=C2/C(=O)Nc3cc(Cl)ccc32)cc1
active: MDA-MB-435 melanoma -12.7%
inactive: RPMI-8226 leukemia 93.6% | OVCAR-8 ovarian 91.7% | OVCAR-5 ovarian 101% | OVCAR-4 ovarian 74.7% | SK-OV-3 ovarian 94.4% | IGROV1 ovarian 81.3% | OVCAR-3 ovarian 93.7% | HS 578T breast 101% | NCI/ADR-RES ovarian 27% | T-47D breast 74.6% | BT-549 breast 70.9% | SW-620 colon 49% | MCF7 breast 33.5% | HCT-116 colon 26.5% | HCC-2998 colon 92.2% | KM12 colon 31.9%
